# Experimental data: PubChem BioAssay AID651814 (National Center for Advancing Translational Sciences (NCATS), 2012)
# The campaign covered roughly 2,100 compounds. About 590 (28%) were called active. Another 42% or so got no clear call; they are omitted. The list shows a part of the results. Unmarked numbers belong to inactive results. Calls follow the shape of the dose curve; as a rule, active = well fitted inhibition curve with a large enough effect; inconclusive = small, poorly fitted or top-dose-only effect; inactive = flat fitted curve, though single readings scatter.
# Molecular target: DNA dC->dU-editing enzyme APOBEC-3F (Homo sapiens) (UniProt Q8IUX4)
# Test: qHTS for inhibitors of Vif-A3F interactions: Cherry picks; also: nearly all actives have a fitted effect of over 70% in size;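 as to max response: % of control where 0% means no effect; active compounds raise eYFP fluorescence by blocking Vif-driven A3F loss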
# Conditions: HeLa A3F-eYFP + Vif (tagged APOBEC3F with the HIV-1 protein that degrades it), eYFP fluorescence, 24 h
# Outline: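 Read-out: yellow fluorescence (ex 488 nm, em 500-530 nm) by laser-scanning cytometer after 24 h compound exposure, several concentrations, at 37 deg C. Cells: HeLa line stably co-expressing Vif and C-terminally eYFP-tagged A3F; MG132 served as positive control.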
# Potency is read from the fitted curve at half-maximal effect.
# Sequence of DNA dC->dU-editing enzyme APOBEC-3F (Homo sapiens) (Q8IUX4 whole entry, looked up): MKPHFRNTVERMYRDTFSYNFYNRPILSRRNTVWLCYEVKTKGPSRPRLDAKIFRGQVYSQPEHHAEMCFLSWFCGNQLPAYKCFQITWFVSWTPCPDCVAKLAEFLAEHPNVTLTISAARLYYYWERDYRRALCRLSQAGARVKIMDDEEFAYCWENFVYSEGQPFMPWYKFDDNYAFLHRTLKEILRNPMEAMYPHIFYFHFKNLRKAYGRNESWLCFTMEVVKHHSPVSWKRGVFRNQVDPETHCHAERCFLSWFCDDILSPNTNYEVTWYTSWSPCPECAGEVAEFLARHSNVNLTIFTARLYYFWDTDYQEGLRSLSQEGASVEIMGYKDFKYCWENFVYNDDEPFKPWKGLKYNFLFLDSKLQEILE
SMILES,Potency,max response
CCc1ccc2nc(SCC(=O)Nc3ccccc3N3CCOCC3)c(C#N)cc2c1,1.46 µM (active),–
COc1cc(/C=C/C(C)=NNc2ccccc2)ccc1O,–,-28.1%
O=C(Nc1nc(NC(=O)c2ccco2)n(-c2ccccc2)n1)c1ccccc1,–,-10.5%
COc1ccc(-c2cc(-c3nnc(COC(=O)c4ccncc4)o3)c3ccccc3n2)cc1OC,–,2.21%
CCc1cccc2c(C(O)c3c[nH]c4ccccc34)c[nH]c12 (configuration not stated),18.4 µM (active),–
C=CCOC(=O)C1=C(C)Nc2nnnn2C1c1cccs1 (configuration not stated),–,-1.29%
CCCCOc1nc2ccccc2nc1NS(=O)(=O)c1ccc(F)cc1,–,5.01%
O=C(Cc1cc2ccccc2o1)NCc1ccc(F)cc1,–,-14%
Cc1cccc(OCCOc2ccccc2C=C(C#N)C#N)c1,–,-24.6%
CS(=O)(=O)N(CC(=O)N1CCN(Cc2ccccc2)CC1)c1ccccc1F,–,0.272%
O=C(NC1CCCCC1)c1cccc2c1C(=O)c1ccc(N3CCC(Cc4ccccc4)CC3)cc1S2(=O)=O,12.5 µM (active),–
Cc1ccc(S(=O)(=O)N2CCCCC2)cc1NC(=O)Cn1ncc(Cl)c(Cl)c1=O,–,-13.3%
O=c1oc2cc(O)ccc2cc1-c1nc(-c2ccc(Cl)c(Cl)c2)cs1,0.651 µM (active),–
CN(C)c1ccc(/C=C/C=C/c2ccnc3ccccc23)cc1,2.59 µM (active),–
COc1cc(N2CCCC2)c(OC)cc1/C=C(/C#N)c1ccc(Br)cc1,7.31 µM (active),–
O=S(=O)(Nc1nc2ccccc2nc1N1CCc2ccccc2C1)c1ccc(Br)cc1,–,-17%
C/C(=N\NC(=S)NCc1ccccc1)c1cccs1,–,-3.71%
O=C1[C@@H]2[C@@H](CN3CN(c4ccccc4)N=C(c4ccccc4)[C@@]23c2ccccc2)C(=O)N1c1ccccc1,–,-0.723%
FC(F)(F)c1ccccc1NC(=S)NN=C1CCCCCC1,–,0.807%
N#CC1=C(S)N(c2ccc(F)cc2)C2(CCCCC2)NC1=O,–,2.73%
CCCOc1ccc(N)cc1N,–,4.36%
N#C/C=C/N1CCN(C(=O)c2ccco2)CC1,–,0.169%
CC(=O)Nc1ccc(S(=O)(=O)Nc2nc3ccccc3nc2Nc2ccc3ccccc3c2)cc1,–,0.168%

SMILES,Potency,max response
N#C/C(=C/c1ccc(N2CCCCCC2)o1)c1ccc(Cl)cc1,3.66 µM (active),–
C(=C\c1c[nH]c2ccccc12)/c1ccc2ccccc2n1,23.1 µM (active),–
Cc1ccc2nc(/C(C#N)=C/c3ccc(-c4cccc([N+](=O)[O-])c4)o3)[nH]c2c1,–,-29.2%
C=CCN1C=CC(=C/C=C(/C#N)C(=O)OCC)C=C1,–,-21.4%
Cc1cc(N2CCCC2)ccc1/C=C1\NC(=S)N(C)C1=O,1.84 µM (active),–
CCOc1ccc(NC(=O)/C(C#N)=C/c2ccc(N3CCCC3)c(C)c2)cc1,1.03 µM (active),–
N#CC1=C(N)Oc2cc(N)ccc2C1c1ccc(F)cc1F (configuration not stated),18.4 µM (active),–
CCN(CC)c1cc(C)c(/C=C/c2ccnc3ccccc23)cc1C,13 µM (active),–
Cc1cccc(C(=O)NC(=S)N2CCc3ccccc3C2)c1,–,0.715%
O=C1c2cccc3c(N4CCCCC4)ccc(c23)C(=O)N1c1ccc(O)cc1,–,-17.3%
COc1cccc2nccc(/C=C/c3ccc(N(C)C)cc3)c12,20.6 µM (active),–
CC(C)COc1ccc(C(=O)N/C(=C/c2cccc([N+](=O)[O-])c2)C(=O)O)cc1,–,-0.401%
CCOC1=C/C(=C/c2c(N)n3nc(-c4ccccc4)sc3nc2=O)C=CC1=O,–,3.18%
COc1ccc(NS(=O)(=O)c2cc([N+](=O)[O-])ccc2N/N=C/c2c(C)[nH]c3ccccc23)cc1,16.4 µM (active),–
CCc1ccc(C2=NN(S(C)(=O)=O)C(c3cccs3)C2)cc1 (configuration not stated),15.8 µM (active),–
C1=Cc2ccccc2/C1=C\c1cc2c3c(c1)CCCN3CCC2,18.4 µM (active),–
CCN(CC)c1ccc2c(c1)OC(N)=C(C#N)C2c1cccnc1 (configuration not stated),17.7 µM (active),–
COC(=O)c1sc2nc(CSc3ccc(Br)cc3)[nH]c(=O)c2c1C,–,-22%
CCSC1=NSC2=NC(=O)/C(=C\c3coc4ccccc4c3=O)C(=N)N12,18.4 µM (active),–
COc1ccc(NC(=O)c2cccc3ccccc23)cc1,–,-30%
CN(C)c1ccc(/C=C/c2ccnc3ccccc23)cc1N,–,-19.7%
N#C/C(=C\c1ccccc1[N+](=O)[O-])C(=O)NCc1ccccc1,–,-6.74%
COc1cc(CNCCSc2nnnn2C)ccc1OCc1c(F)cccc1Cl,–,-4.2%

SMILES,Potency,max response
CCn1c(/C=C/c2ccc([N+](=O)[O-])o2)nc2ccccc2c1=O,3.26 µM (active),–
COc1ccc2nccc(/C=C/c3ccc(N(C)C)cc3)c2c1,23.1 µM (active),–
COC(=O)[C@@H]1Cc2c([nH]c3ccccc23)C(C)(C)N1C(=O)CCl,–,-14.3%
c1ccc2c(CCc3c[nH]c4ccccc34)ccnc2c1,20.6 µM (active),–
CCCCOc1ccc(-c2nnn(CC(=O)NCc3ccco3)n2)cc1,–,-20.9%
COC(=O)c1sc2cc([N+](=O)[O-])cc(SCC(C)C)c2c1N,13 µM (active),–
Cc1[nH]c2ccccc2c1/C=C/c1cc[n+](C)cc1,1.58 µM (active),–
COc1cc(C(=O)NCCOc2cc(C)cc(C)c2)c(Br)c(OC)c1OC,–,-22.9%
Cc1ccc(C)c2nc3sc(C(=O)N4CCOCC4)c(N)c3cc12,12.5 µM (active),–
CNc1ccc(/C=C/c2ccnc3ccccc23)cc1,14.6 µM (active),–
Cc1cc2nc(SCCOC(=O)Nc3cccc(Cl)c3)nc(C)c2cc1C,–,3.73%
Cc1cccc(CN2C(=O)N/C(=C/c3ccc(C)s3)C2=O)c1,9.94 µM (active),–
COc1ccc(C2=NOC(C(=O)NCc3ccc(F)cc3)C2)cc1 (configuration not stated),–,-16.1%
COc1cc(/C=C/c2ccnc3ccccc23)ccc1N(C)C,9.2 µM (active),–
Cc1cc(/C=C2\SC(=S)N(Cc3ccco3)C2=O)c(C)n1-c1cccnc1,20.6 µM (active),–
Cc1ccc2c(c1)sc(-c1ccc(N(C)C)cc1)[n+]2C,18.4 µM (active),–
COC(=O)c1sccc1S(=O)(=O)N(CC(=O)Nc1cc(F)ccc1F)c1ccc(C)c(C)c1,–,4.72%
CCOC(=O)c1cc2n(c1/N=C/N(C)C)-c1ccccc1C2=O,18.4 µM (active),–
COc1ccccc1CNC(=O)c1ccc2nc3[nH]c4ccccc4c3nc2c1,–,-25.8%
COc1cccc(N2CCN(Cc3nc4scc(-c5ccccc5)c4c(=O)[nH]3)CC2)c1,17.7 µM (active),–
CC[n+]1ccccc1/C=C/c1ccc(N(C)C)cc1,20.6 µM (active),–
CN(C)c1ccc(/C=C2\SC(N3CCCCC3)=NC2=O)cc1,16.4 µM (active),–
S=C(Nc1ccccc1)N1CCn2c1nc1ccccc12,–,-7.52%

SMILES,Potency,max response
CCCNc1c(F)c(F)c2c(C)c3ccccc3nc2c1F,14 µM (active),–
CC(=O)n1cc(/C=N/NC(=O)c2sc(C)nc2C)c2ccccc21,–,-21.7%
Cc1ccc2nc(-c3ccccn3)c(NC3CCCC3)n2c1,–,-1.86%
COc1ccc(-c2cnc3c(NC=O)cc(-c4ccccc4)cn23)cc1OC,4.98 µM (active),–
COc1ccc(N=Cc2c(O)n(-c3cccc(C)n3)c(=O)c3ccccc23)c(OC)c1,13 µM (active),–
Cc1ccc(N2C(=O)[C@@H]3[C@H](C2=O)[C@H]2C=C(C(=O)c4ccccc4)C=CN2[C@@H]3C(=O)c2ccc(Cl)cc2)cc1,–,-5.61%
C=C(C(=O)c1ccccc1)C(C)C(=C)C(=O)c1ccccc1,12.5 µM (active),–
COc1ccc(-c2csc(NC(=S)NC(=O)/C=C/c3ccco3)n2)cc1Br,7.04 µM (active),–
Clc1ccsc1-c1csc(-c2cccnc2)n1,–,-27.5%
CC(C)(C)C(=O)/C(=C/c1ccc(Cl)cc1)n1cncn1,–,-2.57%
COC(=O)c1[nH]c2c(c1C(=O)OC)CCc1ccccc1-2,–,-7.85%
N#Cc1cccn1-c1nccc(-c2cccs2)n1,12.5 µM (active),–
COc1cc(/C=C2\C(=N)N3N=CSC3=NC2=O)cc(Br)c1OC(=O)c1ccco1,–,5.77%
Cc1ccc2[nH]c(C)c(/C=C/c3cc[n+](C)cc3)c2c1,0.994 µM (active),–
c1ccc(Nc2nc(-c3ccccn3)cs2)cc1,–,-4.92%
N#CC(=Cc1ccccn1)c1nc(-c2ccc(Cl)cc2)cs1,15.8 µM (active),–
Cc1ccc(NC(=O)c2ccc(NCc3ccco3)c([N+](=O)[O-])c2)cc1Cl,16.4 µM (active),–
Cc1ccc(-c2ccc(/C=N/NC(N)=S)o2)cc1,–,-8.18%
N#CCSc1ccccc1NC(=O)CN1C(=O)NC(CCc2ccccc2)C1=O (configuration not stated),–,-19.2%
CC[N+](C)(C(=O)O)/C(=C\c1ccccc1)c1ccnc2ccccc12 (configuration not stated),20.6 µM (active),–
Cc1cc(C)c(/C=C2\C(=O)Nc3ccccc32)[nH]1,16.4 µM (active),–
CC(C)CCNC(=O)c1ccc2c(c1)NC(=O)C(CS(=O)(=O)Cc1cccc(Br)c1)N2 (configuration not stated),–,0.102%
O=C(CSc1n[nH]c(-c2ccccn2)n1)Nc1ccc(Cl)cc1,–,0.972%
